This is a sample that favours compounds with a hit; in the whole collection about 7.5% have one here.
Luc counter: Kinase-Glo luciferase inhibition (counter-screen); AID 1379; Q27757; actives 0.28% (n = 200,000); Potency, µM (highest dose often 38.3 µM), inactives show at the top dose activity change, negative = inhibition, actives largely listed as inhibitors; Kinase-Glo luciferase, ATP luminescence, 8 min; also: % is scaled to controls: 0 for no effect and ±100 for the full control effect; nearly all actives have a fitted effect of over 60% in size
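Light output from Kinase-Glo luciferase with luciferin and 10 uM ATP in 50 mM imidazole pH 7.2, KCl, MgCl2, Tween 20, BSA; compound pin-delivered, 8-min ambient incubation, then luminescence read.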
NPC1 promoter act: NPC1 promoter activation; Huh7 NPC1 promoter luciferase reporter, 24 h; Potency, µM (top dose mostly 9.22 µM), for inactives: top-dose activation, usual class: activators; actives 2.4% (n = 320,000); AID 485313; also: % of control where 0% means no effect; nearly all actives have a fitted effect of over 60% in size
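Readout is luciferase luminescence, reflecting NPC1 promoter activation in stably transfected Huh7 cells after 24 h compound exposure at 37 °C in reduced-serum medium with 10% FBS.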
Rab9 prom act: Rab9 promoter activation; actives 2.8% (n = 320,000); Huh7 Rab9 promoter-luciferase reporter, luminescence, 24 h; Potency, µM (highest dose often 9.22 µM), without a hit: at the top dose activation, negative = inhibition, actives largely listed as activators; AID 485297; also: % of control where 0% means no effect; nearly all actives have a fitted effect of over 60% in size
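Luminescence from Amplite-detected luciferase (10 minutes, ambient) reports Rab9 promoter activation. Before that, stable Rab9-luciferase Huh7 cells (1500/well, reduced-serum OP-MEM I plus 10% FBS) were exposed to compound for 24 hours at 37C.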
SMN2 splice up: SMN2 splice variant enhancement | Potency, µM (series often up to 46.1 µM), inactives show at the highest dose activity change, positive = activation, most hits filed as activators | HEK293 SMN2-luciferase splicing reporter, luminescence, 30-36 h | actives 2.8% (n = 210,000) | AID 1458; also: % of control where 0% means no effect; nearly all actives have a fitted effect of over 55% in size
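HEK293 cells carry an SMN2 […]–luciferase reporter in which exon 7 inclusion puts luciferase in frame. Cells were plated 10-12 h before compound addition, then incubated 30-36 h at 37C. ONE-Glo luminescence was read; sodium butyrate at 4.5 mM final served as control.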
ELG1 genotoxic: induces genotoxicity in HEK293T cells with luciferase-tagged ELG1; HEK293T ELG1-luciferase reporter, luminescence, 16 h; Potency, µM (top dose mostly 46 µM), without a hit: top-dose activity change, positive = activation, hits mostly activators; actives 1.3% (n = 330,000); AID 504466; also: % of control where 0% means no effect; nearly all actives have a fitted effect of over 60% in size
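Quantitative HTS format in 1536-well plates. HEK293T ELG1-luciferase reporter cells receive test compound and are incubated 16 hr at 37 °C, 5% CO2; ONE-Glo added, 30 min room temperature, then luminescence read.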
FLuc counter: firefly luciferase modulation, counter-screen for miR-21 project. purified FLuc, Km substrates, luminescence inhibition. Potency, µM (titrated, usually from 57.5 µM), for inactives: at the highest dose activity change, negative = inhibition, actives largely listed as inhibitors. actives 6.9% (n = 360,000);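 also: plate controls were vehicle for no effect and reference inhibitor for full effect; nearly all actives have a fitted effect of over 55% in size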
Target sequence (P08659 whole entry, looked up): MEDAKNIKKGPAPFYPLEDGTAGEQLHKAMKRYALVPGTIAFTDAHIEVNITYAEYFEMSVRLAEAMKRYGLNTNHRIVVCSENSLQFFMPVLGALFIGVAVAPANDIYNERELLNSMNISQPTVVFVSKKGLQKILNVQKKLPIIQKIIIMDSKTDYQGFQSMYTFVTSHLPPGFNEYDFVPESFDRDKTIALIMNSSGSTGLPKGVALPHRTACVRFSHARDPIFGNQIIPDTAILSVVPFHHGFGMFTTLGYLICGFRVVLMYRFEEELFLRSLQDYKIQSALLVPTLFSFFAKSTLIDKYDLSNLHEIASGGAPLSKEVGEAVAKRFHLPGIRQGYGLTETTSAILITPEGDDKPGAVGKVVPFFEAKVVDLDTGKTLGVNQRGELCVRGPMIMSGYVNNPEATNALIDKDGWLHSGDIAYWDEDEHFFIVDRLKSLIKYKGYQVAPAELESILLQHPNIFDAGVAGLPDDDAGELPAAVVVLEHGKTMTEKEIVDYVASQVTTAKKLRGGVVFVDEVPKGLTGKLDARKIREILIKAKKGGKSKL
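Purified P. pyralis luciferase (10nM final) with 10uM D-luciferin and 10uM ATP (Km levels) in 50mM Tris acetate pH 7.5, 10mM Mg acetate, 0.01% Tween-20, 0.05% BSA; qHTS 6-point titration, ~60 µM downward; luminescence read.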
* marks the source's active call; other numbers are inactive results; [ ] = another dose, or the depositor's remark. Calls follow the shape of the dose curve; as a rule, active = well fitted curve in the direction sought with a large enough effect; inconclusive = small, poorly fitted or top-dose-only effect, or another doubt; inactive = no such curve, though single readings can be large; an effect the other way counts as inactive or inconclusive. Potency is read from the fitted curve at half-maximal effect.

`CCCC(=O)Nc1nc2ccc(C(=O)OCC)cc2s1` gave Luc counter -3%, NPC1 promoter act 0.63µM*, Rab9 prom act inconclusive, SMN2 splice up 18µM*, ELG1 genotoxic 10µM* and FLuc counter inconclusive.
`Nc1[nH]c(N=NC(=O)c2ccccc2)c2ccccc12` gave Luc counter -21%, NPC1 promoter act 1.8µM*, Rab9 prom act 1.1µM*, SMN2 splice up 2.8µM*, ELG1 genotoxic inconclusive and FLuc counter 4.8µM*.
CC1(C)Cc2c(sc(NC(=O)c3ccccc3)c2C(=O)O)CO1 was read as Luc counter -2%, NPC1 promoter act inconclusive, Rab9 prom act inconclusive, SMN2 splice up inconclusive, ELG1 genotoxic -2% and FLuc counter 6.7µM*.
CSc1cccc(NC(=S)N2CCCN(Cc3ccc(F)cc3)C2)c1 was read as Luc counter 3%, NPC1 promoter act -5%, Rab9 prom act -6%, SMN2 splice up -35%, ELG1 genotoxic -1% and FLuc counter 6%.
COc1ccc(CNC(=O)CCCn2nc(C)c3c(C)n(-c4ccc(C)cc4)nc3c2=O)cc1 was read as NPC1 promoter act -4%, Rab9 prom act -10%, ELG1 genotoxic -3% and FLuc counter -6%.
For CCCCOc1ccc(-c2[nH]ncc2C=O)cc1 the results were NPC1 promoter act 25%, Rab9 prom act 8%, ELG1 genotoxic inconclusive and FLuc counter inconclusive.
For COc1cc(/C=N/NC(=O)c2cc(-c3ccccc3)sc2N)cc(OC)c1OC the results were NPC1 promoter act 6%, Rab9 prom act 0%, ELG1 genotoxic -8% and FLuc counter 4.8µM*.
Screening C=CCn1c(C)cc(C(=O)COC(=O)c2ccc3c(c2)NC(=O)CS3)c1C returned Luc counter -1%, NPC1 promoter act 5%, Rab9 prom act 2%, SMN2 splice up 21%, ELG1 genotoxic 0% and FLuc counter 17µM*.
Screening Cc1cc(Br)cc2c(C(=O)NCC3CCCO3)cc(-c3ccccc3)nc12 (stereo unspecified) returned NPC1 promoter act 12%, Rab9 prom act 17%, ELG1 genotoxic inconclusive and FLuc counter 1.3µM*.
For COCCC(=O)N1CCC(Oc2ccc(C(=O)N3CCC(N(C)C)C3)cc2)CC1 (stereo unspecified) the results were NPC1 promoter act 1%, Rab9 prom act 2%, ELG1 genotoxic 1% and FLuc counter 1%.
NC(=O)C1CCN(C(=O)c2ccc(NC(=O)c3nsc4ccccc34)cc2)CC1 was read as FLuc counter 1.7µM*.
`Nc1ccc(-c2nc3cc(N)ccc3s2)cc1` gave Luc counter -17%, NPC1 promoter act 0.5µM*, Rab9 prom act 0.71µM*, ELG1 genotoxic 2.9µM* and FLuc counter 0.67µM*.
Screening O=C(Nc1ccccc1)c1cc2ccc3ccccc3c2s1 returned NPC1 promoter act inconclusive, Rab9 prom act inconclusive, ELG1 genotoxic inconclusive and FLuc counter 5.4µM*.
`C/C(=N/OC(=O)c1ccc(C(F)(F)F)cc1)c1oc(C)nc1C` gave NPC1 promoter act 0%, Rab9 prom act 3%, ELG1 genotoxic 2% and FLuc counter 12µM*.
`COc1cccc(CN2CC(C(=O)NCCSc3nnnn3C)CCC2=O)c1` (stereo unspecified) gave NPC1 promoter act 0%, Rab9 prom act 3%, ELG1 genotoxic -3% and FLuc counter -1%.
Screening O=C(/C=C/c1cccc(F)c1)OCC(=O)N1CCc2ccccc21 returned ELG1 genotoxic -1%.
Screening COc1ccc(-n2c(C)cc(/C=C3\SC(=O)NC3=O)c2C)cc1 returned NPC1 promoter act inconclusive, Rab9 prom act inconclusive, ELG1 genotoxic inconclusive and FLuc counter 12µM*.
For Nc1nonc1C(=O)N/N=C\c1cc2c(cc1Cl)OCO2 the results were NPC1 promoter act -7%, Rab9 prom act -2%, ELG1 genotoxic 15% and FLuc counter inconclusive.
O=C(CN(C(=O)C1CSC(=O)C1)c1cccc(F)c1)NCc1ccc2c(c1)OCO2 (stereo unspecified) was read as NPC1 promoter act 5%, Rab9 prom act -5%, ELG1 genotoxic -11% and FLuc counter 0%.
For C=C1SC(=Nc2ccccc2Cl)N(C(=O)c2sc3ccccc3c2Cl)C12CCCCC2 the results were NPC1 promoter act 10%, Rab9 prom act 23%, ELG1 genotoxic 6% and FLuc counter 21µM*.
`CC1CCN(S(=O)(=O)c2cccc(C(=O)NCc3cccs3)c2)CC1` gave Luc counter -2%, NPC1 promoter act -4%, Rab9 prom act -1%, SMN2 splice up 6%, ELG1 genotoxic -2% and FLuc counter -1%.
For CC(=O)Nc1ccc(N/C=C(\C=O)c2nc3ccccc3o2)cc1 the results were Luc counter -1%, NPC1 promoter act -2%, Rab9 prom act 19%, ELG1 genotoxic 1% and FLuc counter 6%.
Cc1cccc(N=C2NN=C(c3ccccc3F)CS2)c1C was read as Luc counter -1%, NPC1 promoter act inconclusive, Rab9 prom act inconclusive, SMN2 splice up 26%, ELG1 genotoxic 18% and FLuc counter 19µM*.
Screening CCc1ccc(/C=C2\Oc3cc(OS(C)(=O)=O)ccc3C2=O)cc1 returned Luc counter -2%, NPC1 promoter act -2%, Rab9 prom act -1%, SMN2 splice up -26%, ELG1 genotoxic 1% and FLuc counter inconclusive.
O=C(c1ccccc1)c1ccc(-c2ccc(O)cc2)cc1 was read as NPC1 promoter act -2%, Rab9 prom act 3.2µM*, ELG1 genotoxic inconclusive and FLuc counter 17µM*.
O=C(COc1ccccc1)NCC(=O)NC1=NCCS1 was read as Luc counter -1%, NPC1 promoter act 12%, Rab9 prom act -2%, SMN2 splice up -3%, ELG1 genotoxic 3% and FLuc counter -7%.
CSC(=[SH+])N=N/C(=C1/C=CC=CN1)c1ccccn1.[Cu][Br] was read as Luc counter -2%[7.66 µM] and SMN2 splice up -54%[9.22 µM].
Screening CCOc1ccc(NC(=O)CSc2ncc(-c3ccc(F)cc3)n2Cc2ccco2)cc1 returned NPC1 promoter act -1%, Rab9 prom act -12%, ELG1 genotoxic -8% and FLuc counter -1%.
